# mHTT-CaM PPI inh – mHTT-calmodulin interaction abrogation; P42858; AlphaScreen His-mHTT/GST-CaM binding, luminescence; inhibition, % at 15 µM; 190,000 compounds, 3.6% hits;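 further: 0% = both proteins with DMSO and 100% = one protein alone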
# Pf apPOL inh – Pf-apPOL DNA polymerase inhibition | Recombinant Pf-apPOL, molecular beacon fluorescence, 1.5 h | inhibition, % at 10 µM | 210,000 compounds, 0.25% hits
# Active calls of the source: *; i = inactive; . = no result shown. The sample as a whole holds a higher share of hits than the screen did. No stated cut-off is given here; in the data, active means inhibition above about 50%; inactive means the rest.
SMILES,mHTT-CaM PPI inh,Pf apPOL inh
CN(C)c1ccc(/C=c2\sc3nc(-c4cccs4)nn3c2=O)cc1,-2.0,2.8
CCC(=O)NC(c1ccco1)c1cc(Cl)c2cccnc2c1O (stereo unspecified),100.0*,6.1
COc1ccc(N2CCN(CC(O)COCC34CC5CC(CC(C5)C3)C4)CC2)cc1 (stereo unspecified),70.0*,-7.1
COc1ccccc1Nc1c(C(=O)N2CCC(C)CC2)cnc2nc(C)ccc12,-4.7,-1.4
CN(C)CCCNC(=O)c1ccc(/C=N/O)[n+](C)c1,i,0.9
CSCCC(C)(O)CNC(=O)C1(c2cccs2)CCCC1 (stereo unspecified),0.7,-1.4
Cc1csc(C(=O)NCCC(O)C(C)(C)C)c1 (stereo unspecified),-12.5,-10.8
Cc1nnc(NC(=O)CCn2cnc3c(cnn3C(C)(C)C)c2=O)s1,-11.4,-8.1
O=C(Cc1ccccc1)Nc1ccc(N2CCCC2)cc1,92.4*,-10.0
O=C(NCCn1ccc2ccccc21)C1(c2ccc(Cl)cc2)CCCC1,83.0*,8.4
O=C(CSc1cn(Cc2ccc(Cl)cc2)c2ccccc12)N1CCOCC1,72.0*,-2.6
CC1=NN(C(C#N)c2ccc(Cl)c(Cl)c2)C(C)(C)C1 (stereo unspecified),-10.4,.
COC(=O)c1[nH]c2c(c1C)C(=O)CC(C)(C)C2,2.7,.
O=C(Nc1ccc(Cl)c(Cl)c1)c1cc([N+](=O)[O-])nn1Cc1ccccc1,0.0,-7.4
COCOCCn1cc(CN2CCS(=O)(=O)N(Cc3ccc(-c4ccc(Cl)cc4)cc3)C(CC(C)C)C2=O)nn1 (stereo unspecified),53.5*,-23.1
Cc1ccccc1/C=C1\Sc2ccccc2N(CC(=O)NCC2CCCO2)C1=O (stereo unspecified),40.0,-2.1
O=C(NCc1cccs1)c1ccc(NC(=O)C2CC2)cc1N1CCCCCC1,14.4,0.2
O=C(C1CCCC1)N1CCN(C(C(=O)N2CCOCC2)C2CCCC2)CC1 (stereo unspecified),-3.3,-4.4
Nc1ccccc1C(=O)NNC(=O)c1ccc(Cl)cc1,.,7.4
CC(C(=O)Nc1cccc2c1C(=O)c1ccccc1-2)N1C(=O)C2C3C=CC(C3)C2C1=O (stereo unspecified),61.0*,-0.7
COc1cc(CNc2ccc3[nH]ncc3c2)c([N+](=O)[O-])cc1OC,58.1*,6.9
N#C/C(=C\c1c(F)cccc1Cl)c1nn(CCO)c(N)c1C#N,-1.2,8.8
O=C(Cc1ccccc1)Nc1ccc(Nc2ccccc2)cc1,61.6*,-4.5
CC1=NN(c2ccc(Cl)c(Cl)c2)C(=O)/C1=C/c1ccc(N(C)C)cc1,44.0,1.4
Cc1cccc2c(=O)n(C3CCN(S(=O)(=O)c4cccc(Cl)c4)CC3)cnc12,-7.2,2.4
SMILES,mHTT-CaM PPI inh,Pf apPOL inh
CC(C=Cc1c[nH]c2ccccc12)=CC(=O)O,.,1.8
Cc1ccc2c(c1)N(C(=O)Nc1ccccc1C(F)(F)F)CC(C)O2 (stereo unspecified),-20.1,-8.3
O=C1C(=O)N(C(c2ccccc2)c2ccccc2)c2ccccc21,92.4*,-0.4
Cc1ccccc1CN1C(=O)C(=O)c2ccccc21,33.0,-4.5
CC1Cc2nc(SCC(=O)N3CCCCCC3)n(Cc3ccccc3)c(=O)c2S1 (stereo unspecified),13.0,-3.5
Cc1nc(-c2ccncc2)nc2c1CCC(=O)N2CCN1CCCC1,27.9,56.2*
CCCCOc1ccc(C2C3CCCC=C3C(C#N)=C(N)C2(C#N)C#N)cc1 (stereo unspecified),55.0*,1.1
CC(C)CC1C(=O)N(Cc2cn(Cc3ccco3)nn2)CCS(=O)(=O)N1Cc1ccc(-c2ccncc2)cc1 (stereo unspecified),32.9,-5.3
CC(C)Sc1cccc(-c2nnc(NC(=O)c3cc(-c4ccco4)on3)o2)c1,36.8,-47.8
O=C1C=CC(=O)N1c1ccc(Oc2cccc(Oc3ccc(N4C(=O)C=CC4=O)cc3)c2)cc1,91.0*,-6.0
O=C(CSc1nnc(-c2ccco2)c(-c2ccco2)n1)Nc1cccc(C(=O)O)c1,45.0,-3.8
CCN1CCN(c2ncc3c(n2)CCN(Cc2cc(OC)ccc2OC)C3)CC1,48.0,0.0
CCOC(=O)C1=C(C)NC2=C(C(=O)c3ccccc32)C1c1ccc([N+](=O)[O-])cc1 (stereo unspecified),.,-8.3
COc1cc(OC)cc(C(=O)NCCc2ccc3c(c2)CCCN3C)c1,47.1,1.7
O=C(C1=C(O)C(=O)N(CCCn2ccnc2)C1c1ccncc1)c1cccs1 (stereo unspecified),2.0,-25.9
COc1ccc(OC)c(NC(=O)c2cc3c(n2C)CCN(Cc2ccc(C)cc2)C3)c1,78.3*,-4.8
CN(C)c1ccc(NC(=O)c2ccc(Br)cc2)cc1,6.7,6.9
Cn1nnc2c(N3CCN(C(=O)C4c5ccccc5Oc5ccccc54)CC3)ncnc21,58.1*,-0.7
O=C(c1cccc(F)c1)N1CCC2(CC1)CN(C(=O)c1ccccc1)CC2CO (stereo unspecified),4.1,-3.9
Cc1ccc(NCC(O)Cn2c(C)c(C)c3ccccc32)cc1 (stereo unspecified),45.0,0.4
CCN(CC)CC(O)COCC12CC3CC(CC(C3)C1)C2 (stereo unspecified),-1.9,-0.6
CC1CCN(C(=O)C2=NNc3ccccc3S2(=O)=O)CC1,-4.5,-2.0
COc1ccc(OC)c(NC(=O)c2c(NCc3ccncc3)sc3c2CCCC3)c1,70.0*,-16.9
CN(Cc1ccccc1)C(=O)c1cn(-c2ccc(F)cc2)nn1,0.1,-4.4
O=C(CSC1CCCC1)N1CCN(c2ccc(-c3ccccn3)nn2)CC1,100.1*,-7.2
SMILES,mHTT-CaM PPI inh,Pf apPOL inh
COc1ccc(S(=O)(=O)Nc2ccc3oc(=O)sc3c2)cc1,6.0,-6.1
CCOc1ccc(N(CC(=O)Nc2ccc(I)cc2)S(C)(=O)=O)cc1,2.7,1.0
Cc1nc(-c2nnn(-c3ccccc3)c2C)no1,-7.2,-1.9
O=C(Nc1nnc2ccccn12)c1ccccc1Br,100.3*,-3.0
COc1ccc(C2N(c3ccc(Cl)cc3)C(=O)C3CCCN32)cc1 (stereo unspecified),-5.9,-2.6
COc1ccc(C)cc1S(=O)(=O)n1nnc2cc(Cl)ccc21,100.0*,4.4
Cc1ccc(S(=O)(=O)N2CCc3c(c(-c4nc(-c5ccccc5)no4)nn3C)C2)cc1C,-9.6,-3.4
COC(=O)c1cc2ccccc2oc1=O,-1.9,-0.7
COCCCNC(=O)C1CCN(Cc2ccc(C)o2)CC1,1.3,-3.1
COc1cccc(CC(=O)N2CCc3c(c(C(=O)NCc4ccc(F)cc4)nn3C)C2)c1,69.0*,-5.2
